Out of some 87,000 compounds screened, about 360 (0.41%) were called active. Cut-off read from the data, not from the text of the source: active = cytotoxicity above about 50%; inactive = the rest. For the sample, actives were picked, then their nearest neighbours and some compounds at random.
Assay: cytotoxicity in HT1080 fibrosarcoma cells, cell-based, fluorescence readout (AID 620);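 note: cells exposed to compound overnight then 4 h with Alamar Blue; 0% = vehicle DMSO and 100% = killing control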
Settings: HT1080 viability, at 10 µM, stronger effect = higher value
In the case of `O=C(O)CCn1c(=O)c2ccccc2c2ccccc2c1=O`, the cytotoxicity is reported as 2% (inactive). For `O=C(NCc1ccco1)C1CCC(CNS(=O)(=O)c2cccc3cccnc23)CC1` (stereo not given), the cytotoxicity was -8.6% (inactive). In the case of `CCOCCCn1c(SCC(=O)Nc2ccc(C(N)=O)cc2)nc2ccccc2c1=O`, the cytotoxicity is reported as -6% (inactive). For `CN(C)CCNS(=O)(=O)c1ccc(Cl)cc1`, the cytotoxicity was -7.5% (inactive). For `O=C(COc1ccc(S(=O)(=O)Nc2ccccc2)cc1)N1CCOCC1`, the cytotoxicity was -4.7% (inactive). For `COC(=O)c1ccccc1NC(=O)CN(c1cc(OC)ccc1OC)S(C)(=O)=O`, the cytotoxicity was -6.6% (inactive). With `CCOC(=O)c1[nH]c(C)c(C(=O)Nc2ccccc2F)c1C` the cytotoxicity was 44.7% (inactive). In the case of `CCOc1ccc2nc3sc(C(=O)N4CCN(C)CC4)c(N)c3cc2c1`, the cytotoxicity is reported as -19.5% (inactive). With `CCN(CC)CCNC(=O)c1c(O)c2c([nH]c1=O)CCCC2` the cytotoxicity was 0.6% (inactive). For `Cc1cc(=O)c2ccccc2[nH]1`, the cytotoxicity was 26.5% (inactive). With `COc1ccc(Nc2cc(C)nc(-n3nc(C)cc3C)n2)cc1` the cytotoxicity was 65.9% (active). For `COc1cccc2c1C(=O)c1c(O)c3c(c(O)c1C2=O)C[C@@](O)(C(=O)CO)C[C@@H]3O[C@H]1C[C@H](N)[C@H](O)[C@H](C)O1`, the cytotoxicity was 53.8% (active). In the case of `CCOC(=O)CSc1nc2c(c(=O)[nH]c(=O)n2C)n1C/C=C(/C)Cl`, the cytotoxicity is reported as 12% (inactive). In the case of `Cc1cc(C)c(S(=O)(=O)NCC2CCC(C(=O)NCCCN3CCOCC3)CC2)c(C)c1` (stereo not given), the cytotoxicity is reported as 2.9% (inactive). With `Cc1oc(C(=O)O)cc1COc1ccc2c(C)cc(=O)oc2c1` the cytotoxicity was -7.7% (inactive). In the case of `COc1ccc2cc3c(N)c(C(=O)N4CCCC4)sc3nc2c1`, the cytotoxicity is reported as 3.4% (inactive). In the case of `CNc1nc(-c2ccccn2)nnc1-c1ccccc1`, the cytotoxicity is reported as 10.4% (inactive). In the case of `CCOC(=O)c1c(C)sc2c1N(C(C)=O)c1cc(Cl)ccc1S2`, the cytotoxicity is reported as 17.6% (inactive). For `COC(=O)[C@@H]1C[C@@H]2CC[C@@H](O)C[C@@H]2N1Cc1ccc(-c2ccccc2)cc1`, the cytotoxicity was 1.4% (inactive). In the case of `COc1ccc(CNC(=O)Nc2ccc(C)cc2)cc1`, the cytotoxicity is reported as -2.8% (inactive). In the case of `CCOc1ccccc1C1CC(=O)Nc2cc3c(cc21)OCO3` (stereo not given), the cytotoxicity is reported as 67.2% (active). For `CCc1cccc(CC)c1NC(=O)CN1CC(C)SC1=NC1CCCCC1` (stereo not given), the cytotoxicity was -4.4% (inactive). In the case of `COc1ccc(CCNS(=O)(=O)c2ccc(N3CCCC3=O)cc2)cc1`, the cytotoxicity is reported as -12.5% (inactive). For `CC1=CC(C)(C)N(S(=O)(=O)c2ccc(C)cc2)c2ccc(C)cc21`, the cytotoxicity was 64.1% (active). For `COc1cc(CNc2cc(C)ccc2C)cc(OC)c1OC`, the cytotoxicity was -14.1% (inactive). In the case of `CC(C)CC(C(=O)NC1CCCC1)N(Cc1cccs1)C(=O)c1snc(C(N)=O)c1N` (stereo not given), the cytotoxicity is reported as -7.5% (inactive). With `CCn1c(SCC(=O)Nc2ccc3c(c2)OCCO3)nnc1-c1ccccn1` the cytotoxicity was 37% (inactive). In the case of `C/C=C(\CS(=O)(=O)c1ccccc1)S(=O)(=O)c1ccccc1`, the cytotoxicity is reported as -9.9% (inactive). For `Cc1c(C(=O)OCC2CCCO2)[nH]c2c1C(=O)CC(c1ccco1)C2` (stereo not given), the cytotoxicity was 52.9% (active). For `N#CC1=C(c2ccccc2)N=P(N2CCOCC2)(N2CCOCC2)N=C1N1CCOCC1`, the cytotoxicity was -10.4% (inactive). In the case of `CNC(=O)CSc1nnc(-c2ccco2)n1-c1ccccc1OC`, the cytotoxicity is reported as 25.4% (inactive). In the case of `O=C(NCc1ccc(F)cc1)C1CCN(C(=O)NCc2ccccc2)CC1`, the cytotoxicity is reported as -1% (inactive). In the case of `CCc1ccc(C2=CC(c3cc(Br)ccc3F)n3ncnc3N2)cc1` (stereo not given), the cytotoxicity is reported as 44.7% (inactive). In the case of `CCSc1nnc(NC(=O)c2cccc(OCc3c(C)noc3C)c2)s1`, the cytotoxicity is reported as -11.1% (inactive). In the case of `C=CCN=C(NC#N)SCCc1ccccc1`, the cytotoxicity is reported as -4.6% (inactive). With `CCSc1nnc(NC(=O)c2ccc3c(c2)OCO3)s1` the cytotoxicity was 55.2% (active). With `CCCn1c(NCc2ccc(C)o2)nc2ccccc21` the cytotoxicity was 0.5% (inactive). For `CCOC(=O)c1c(C)sc2c1N(C(=O)CCl)c1cc(Cl)ccc1S2`, the cytotoxicity was 87.2% (active). With `Nc1nc(SCC(=O)Nc2ccccc2-c2ccccc2)n[nH]1` the cytotoxicity was 0.1% (inactive). In the case of `CC1CCCCN1C(=O)CSc1ccc(-c2ccc(F)cc2)nn1` (stereo not given), the cytotoxicity is reported as -10.9% (inactive). In the case of `Cc1occc1C(=O)Nc1ccc2c(c1)CCC2`, the cytotoxicity is reported as 12.8% (inactive). For `CCC(=O)N1c2ccccc2NC2=C(C(=O)CCC2)C1c1cccnc1` (stereo not given), the cytotoxicity was -7% (inactive). For `Cc1ccc(CN2CCN(C(=O)CCN3C(=O)c4ccccc4C3=O)CC2)cc1`, the cytotoxicity was 6.3% (inactive). With `CCc1ccc2[nH]cc(C(=O)N3CCCCCC3)c(=O)c2c1` the cytotoxicity was -11% (inactive). With `COC(=O)[C@@H]1C[C@H]2CC[C@H](O)C[C@H]2N1Cc1ccc(-c2ccccc2)cc1` the cytotoxicity was 68.8% (active). In the case of `O=S(=O)(c1ccc(Cl)cc1)N1c2ccccc2Oc2nc3ccccc3nc21`, the cytotoxicity is reported as 3.8% (inactive). For `O=C(CNS(=O)(=O)c1ccc(F)cc1)N1CCN(c2ccccc2)CC1`, the cytotoxicity was 7% (inactive). In the case of `COc1cc(C2CC(=O)c3cnc(N4CCN(Cc5ccccc5)CC4)nc3C2)cc(OC)c1OC` (stereo not given), the cytotoxicity is reported as 52.5% (active). With `CCCCOC(=O)c1ccc(NC(=O)CSc2nncn2C)cc1` the cytotoxicity was 61.2% (active). For `CCCCS(=O)(=O)c1sc2nc(C)cc(C)c2c1N`, the cytotoxicity was 12.9% (inactive). With `CCOc1ccccc1-c1nc(-c2cc3ccccc3nc2OC)no1` the cytotoxicity was -4.6% (inactive). In the case of `CCC1=C(C)N(CCCC(=O)O)C(=O)NC1c1cccc(Cl)c1Cl` (stereo not given), the cytotoxicity is reported as -11.7% (inactive). In the case of `COc1cccc(C2=NOC(C(=O)NCc3ccc(F)cc3)C2)c1` (stereo not given), the cytotoxicity is reported as -1.1% (inactive). In the case of `Cc1cc(C)cc(OC(=O)N2CCOCC2)c1`, the cytotoxicity is reported as 3.6% (inactive). For `Cc1cc(C)n(-c2c(F)c(F)c(CO)c(F)c2F)n1`, the cytotoxicity was -14.3% (inactive). In the case of `Cn1c(SCC(=O)Nc2ccc3c(c2)OCO3)nnc1-c1cnccn1`, the cytotoxicity is reported as 13.4% (inactive). For `COC1=C(OC)c2ccccc2C(C(=O)O)N/C1=C(/C)Nc1ccncc1` (stereo not given), the cytotoxicity was -1% (inactive). In the case of `COc1ccccc1-n1cnc2cc(NCc3ccco3)ccc21`, the cytotoxicity is reported as 59.5% (active). For `CCOC(=O)C1CCCN(C(=O)C2CCN(S(=O)(=O)c3cnc[nH]3)CC2)C1` (stereo not given), the cytotoxicity was 3.9% (inactive). For `CC1=CCC(Cc2nc3ccccc3o2)C1(C)C` (stereo not given), the cytotoxicity was 0.6% (inactive). With `CCCNC(=O)C1CCN(c2ccc(S(=O)(=O)N3CCOCC3)cc2Cl)CC1` the cytotoxicity was -9.5% (inactive). In the case of `CCN(CC)c1ccc(-c2nn3c(-c4ccccc4OC)nnc3s2)cc1`, the cytotoxicity is reported as 50.1% (active). In the case of `CCOc1ccc(CSC2=NCCN2)cc1Cl`, the cytotoxicity is reported as 12.8% (inactive). In the case of `COc1ccccc1N1CCN(c2nc(C)nc3c2oc2ccccc23)CC1`, the cytotoxicity is reported as 74.7% (active). With `CC1Cc2ccccc2N1S(=O)(=O)c1ccc2c(c1)n(C)c(=O)c(=O)n2C` (stereo not given) the cytotoxicity was -1.8% (inactive). In the case of `Cc1ccc(-c2nc(CS(=O)CC(=O)NC3CCC(C)CC3)c(C)o2)cc1` (stereo not given), the cytotoxicity is reported as -9.8% (inactive). For `FC(F)(F)c1ccc(N2CCN(c3ncnc4c3nnn4Cc3ccccc3Cl)CC2)cc1`, the cytotoxicity was -17.6% (inactive). With `COc1ccc(C2=NOC(C(=O)NCc3cccs3)C2)cc1` (stereo not given) the cytotoxicity was 7.4% (inactive). With `O=C(Nc1ccc(N2CCN(Cc3ccccc3)CC2)cc1)c1ncn[nH]1` the cytotoxicity was -2.9% (inactive). For `CCOc1ccc(NC(=O)CSc2nnc(C)n2CC2CCCO2)cc1` (stereo not given), the cytotoxicity was -2.7% (inactive). In the case of `COC(=O)c1ccc(Oc2cc(C)nc(SC)n2)cc1`, the cytotoxicity is reported as 48.5% (inactive). For `COC(=O)c1ccccc1NC1=C/C(=N\S(=O)(=O)c2cccs2)c2ccccc2C1=O`, the cytotoxicity was -53% (inactive). With `O=C(COc1ncnc2ccccc12)NC1CCS(=O)(=O)C1` (stereo not given) the cytotoxicity was 0.3% (inactive). With `CCc1c(C)sc(NC(=O)C2CCCO2)c1C#N` (stereo not given) the cytotoxicity was 0.6% (inactive). With `CCOC(=O)c1[nH]c(C)c(C(=O)Nc2ccc(C)c(Cl)c2)c1C` the cytotoxicity was 22.7% (inactive). With `COc1ccc(-c2cc(C(F)(F)F)nc(S(C)(=O)=O)n2)cc1` the cytotoxicity was 11.7% (inactive). In the case of `COC(=O)C(C(C)=O)C1=C/C(=N\S(=O)(=O)c2ccc(C)cc2)c2ccccc2C1=O` (stereo not given), the cytotoxicity is reported as -13% (inactive). In the case of `CCC(C(=O)c1ccc(O)cc1)c1ccccc1` (stereo not given), the cytotoxicity is reported as -4% (inactive). In the case of `CCOC(=O)Nc1cccc(Nc2ccccc2)c1`, the cytotoxicity is reported as -3.2% (inactive). For `COc1ccc2c(c1OC)C(=O)N1c3cccc(Cl)c3C(=O)OC21` (stereo not given), the cytotoxicity was 14.4% (inactive). In the case of `Cc1nn(-c2ccccc2)c(N2CCCC2)c1/C=N/n1cnc2scc(-c3ccccc3)c2c1=O`, the cytotoxicity is reported as -0.7% (inactive). With `Cc1ccc(SC(C)C(=O)Nc2ccncc2)cc1` (stereo not given) the cytotoxicity was -1.4% (inactive). In the case of `CCCCCCCCCC(=O)OCC(O)CO` (stereo not given), the cytotoxicity is reported as -10.7% (inactive). In the case of `N#CC1=C(N)C(C#N)(C#N)[C@H](c2ccoc2)[C@H]2CN(Cc3ccccc3)CC=C12`, the cytotoxicity is reported as 66.1% (active). With `COc1ccc(C(=O)c2ccc(N(C)C)cc2)c2ccccc12` the cytotoxicity was 63.3% (active). In the case of `Cc1nn2c(-c3ccc(Cl)cc3Cl)nnc2s1`, the cytotoxicity is reported as 7.1% (inactive). With `Cc1c(C(=O)OCC(C)C)[nH]c2c1C(=O)CC(c1ccco1)C2` (stereo not given) the cytotoxicity was 63.9% (active). For `COC(=O)c1ccc(C)c(NS(=O)(=O)c2ccc3c(c2)OCCO3)c1`, the cytotoxicity was 51.6% (active). In the case of `CCOc1ccccc1C1CC(=O)NC2=C1C(=O)CCC2` (stereo not given), the cytotoxicity is reported as 11.2% (inactive). For `Cc1cc(C(=O)NCCCN2CCOCC2)n(-c2ccccc2)n1`, the cytotoxicity was -1.5% (inactive). In the case of `COc1ccc(S(=O)(=O)Nc2cc3c4c(oc3c3ccccc23)CC(C)(C)CC4=O)cc1`, the cytotoxicity is reported as -13.5% (inactive). With `O=C1NC(c2cccs2)Nc2ccccc21` (stereo not given) the cytotoxicity was 10.2% (inactive). With `COC(=O)C1=C(C)NC2=C(C(=O)CC(c3cccs3)C2)C1c1ccsc1` (stereo not given) the cytotoxicity was 16.3% (inactive). With `CCOC(=O)C1=C(N)n2c(s/c(=C/c3ccccc3)c2=O)=C(C(=O)OCC)C1c1ccccc1` (stereo not given) the cytotoxicity was -1.6% (inactive). For `COc1ccccc1C(=O)NC1CCCCCCC1`, the cytotoxicity was 3.1% (inactive). For `COc1ccc(N2CCN(Cc3nc4c(c(=O)n(C)c(=O)n4C)n3CCc3ccccc3)CC2)cc1`, the cytotoxicity was 0.1% (inactive). In the case of `Cc1ccccc1NS(=O)(=O)c1ccc(N2CCCC2=O)cc1`, the cytotoxicity is reported as 56.7% (active). With `COc1ccccc1N(CC(=O)NC1CCCCC1)S(C)(=O)=O` the cytotoxicity was -0.7% (inactive). For `C=CCOC(=O)c1[nH]c2c(c1C)C(=O)CC(c1ccco1)C2` (stereo not given), the cytotoxicity was 67.5% (active). For `COc1ccc(C(=O)Nc2nc3ccccc3[nH]2)cc1OC`, the cytotoxicity was 0.5% (inactive).
